# Data taken from the supplement of paper PMC12282887.
# ± gives the standard deviation of the averaged measurements.
# Legend:
# Experiment in all cases: promoter activity interaction Z-score (Lux/OD deviation from empty-vector control); higher = stronger promoter induction by the compound
# [1] = system: E. coli BW25113 acrABp lux reporter
# Procedure, shortened: (§1)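 At 37°C, E. coli BW25113 reporter cultures in 40 µl LB Lennox in 384-well plates were read for OD600 and luminescence every 30 min for 12 h. Windows were 0–8 h for wild type and 1–9 h for deletion strains, and wells under 10% of the median growth value were removed. The score is the Z-transformed residual of growth-normalised luminescence against a control fit.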
# [2] = system: E. coli BW25113 micFp lux reporter
# Procedure, shortened: as §1
# [3] = system: E. coli BW25113 ompFp lux reporter
# Procedure, shortened: as §1
# [4] = system: E. coli BW25113 robp lux reporter
# Procedure, shortened: as §1
# [5] = system: E. coli BW25113 soxSp lux reporter
# Procedure, shortened: as §1
# [6] = system: E. coli BW25113 tolCp lux reporter
# Procedure, shortened: as §1
# [7] = 23.5 µg/ml, genetic background: wild type
# [8] = 23.5 µg/ml, genetic background: ΔmarA
# [9] = 23.5 µg/ml, genetic background: Δrob
# [10] = 23.5 µg/ml, genetic background: ΔsoxS
# [11] = 47.1 µg/ml, genetic background: wild type
# [12] = 47.1 µg/ml, genetic background: ΔmarA
# [13] = 47.1 µg/ml, genetic background: Δrob
# [14] = 47.1 µg/ml, genetic background: ΔsoxS
# [15] = 94.1 µg/ml, genetic background: wild type
# [16] = 94.1 µg/ml, genetic background: ΔmarA
# [17] = 94.1 µg/ml, genetic background: Δrob
# [18] = 94.1 µg/ml, genetic background: ΔsoxS
# [19] = 188.3 µg/ml, genetic background: wild type
# [20] = 188.3 µg/ml, genetic background: ΔmarA
# [21] = 188.3 µg/ml, genetic background: Δrob
# [22] = 188.3 µg/ml, genetic background: ΔsoxS
smiles,measurement,setting,value
C[C@H](CCC(=O)O)[C@H]1CC[C@H]2[C@@H]3CC[C@@H]4C[C@H](O)CC[C@]4(C)[C@H]3CC[C@]12C [Lithocholic acid],promoter activity interaction Z-score,[1]; [7],0.128 ± 0.083
same,promoter activity interaction Z-score,[1]; [8],1.34 ± 2.3
same,promoter activity interaction Z-score,[1]; [9],0.0671 ± 0.095
same,promoter activity interaction Z-score,[1]; [10],-0.142 ± 0.031
same,promoter activity interaction Z-score,[1]; [11],0.171 ± 0.17
same,promoter activity interaction Z-score,[1]; [12],0.66 ± 0.77
same,promoter activity interaction Z-score,[1]; [13],0.304 ± 0.021
same,promoter activity interaction Z-score,[1]; [14],-0.0227 ± 0.072
same,promoter activity interaction Z-score,[1]; [15],-0.00199 ± 0.34
same,promoter activity interaction Z-score,[1]; [16],0.576 ± 0.88
same,promoter activity interaction Z-score,[1]; [17],-0.304 ± 0.19
same,promoter activity interaction Z-score,[1]; [18],-0.652 ± 0.55
same,promoter activity interaction Z-score,[1]; [19],-0.12 ± 0.18
same,promoter activity interaction Z-score,[1]; [20],0.897 ± 2.2
same,promoter activity interaction Z-score,[1]; [21],-0.207 ± 0.095
same,promoter activity interaction Z-score,[1]; [22],-0.566 ± 1.5
same,promoter activity interaction Z-score,[2]; [7],-0.113 ± 0.26
same,promoter activity interaction Z-score,[2]; [8],0.16 ± 0.35
same,promoter activity interaction Z-score,[2]; [9],0.238 ± 0.17
same,promoter activity interaction Z-score,[2]; [10],-0.193 ± 0.12
same,promoter activity interaction Z-score,[2]; [11],0.314 ± 0.66
same,promoter activity interaction Z-score,[2]; [12],0.226 ± 0.41
same,promoter activity interaction Z-score,[2]; [13],0.0535 ± 0.017
same,promoter activity interaction Z-score,[2]; [14],0.243 ± 0.36
same,promoter activity interaction Z-score,[2]; [15],0.275 ± 0.18
same,promoter activity interaction Z-score,[2]; [16],0.187 ± 0.33
same,promoter activity interaction Z-score,[2]; [17],0.0887 ± 0.27
same,promoter activity interaction Z-score,[2]; [18],-0.363 ± 0.17
same,promoter activity interaction Z-score,[2]; [19],-0.215 ± 0.76
same,promoter activity interaction Z-score,[2]; [20],0.379 ± 0.47
same,promoter activity interaction Z-score,[2]; [21],-0.0294 ± 0.12
same,promoter activity interaction Z-score,[2]; [22],-0.253 ± 0.14
same,promoter activity interaction Z-score,[3]; [7],-0.331 ± 0.28
same,promoter activity interaction Z-score,[3]; [8],0.388 ± 0.35
same,promoter activity interaction Z-score,[3]; [9],0.233 ± 0.41
same,promoter activity interaction Z-score,[3]; [10],-0.266 ± 0.66
same,promoter activity interaction Z-score,[3]; [11],-0.361 ± 0.42
same,promoter activity interaction Z-score,[3]; [12],-0.326 ± 0.22
same,promoter activity interaction Z-score,[3]; [13],0.512 ± 0.58
same,promoter activity interaction Z-score,[3]; [14],0.0216 ± 0.97
same,promoter activity interaction Z-score,[3]; [15],-1.02 ± 0.35
same,promoter activity interaction Z-score,[3]; [16],-0.0279 ± 0.11
same,promoter activity interaction Z-score,[3]; [17],-0.2 ± 0.59
same,promoter activity interaction Z-score,[3]; [18],-1.15 ± 0.78
same,promoter activity interaction Z-score,[3]; [19],-0.885 ± 0.27
same,promoter activity interaction Z-score,[3]; [20],-0.942 ± 0.53
same,promoter activity interaction Z-score,[3]; [21],-0.571 ± 0.34
same,promoter activity interaction Z-score,[3]; [22],-0.828 ± 0.72
same,promoter activity interaction Z-score,[4]; [7],0.566 ± 0.055
same,promoter activity interaction Z-score,[4]; [8],1.44 ± 0.64
same,promoter activity interaction Z-score,[4]; [9],0.487 ± 0.029
same,promoter activity interaction Z-score,[4]; [10],0.99 ± 0.62
same,promoter activity interaction Z-score,[4]; [11],-0.0796 ± 0.041
same,promoter activity interaction Z-score,[4]; [12],0.19 ± 0.14
same,promoter activity interaction Z-score,[4]; [13],0.443 ± 0.039
same,promoter activity interaction Z-score,[4]; [14],1.04 ± 0.47
same,promoter activity interaction Z-score,[4]; [15],-0.0166 ± 0.45
same,promoter activity interaction Z-score,[4]; [16],1.08 ± 0.44
same,promoter activity interaction Z-score,[4]; [17],0.223 ± 0.44
same,promoter activity interaction Z-score,[4]; [18],0.195 ± 0.21
same,promoter activity interaction Z-score,[4]; [19],-0.492 ± 1.1
same,promoter activity interaction Z-score,[4]; [20],0.59 ± 0.34
same,promoter activity interaction Z-score,[4]; [21],0.0946 ± 0.17
same,promoter activity interaction Z-score,[4]; [22],0.391 ± 0.17
same,promoter activity interaction Z-score,[5]; [7],0.313 ± 0.3
same,promoter activity interaction Z-score,[5]; [8],-0.0502 ± 0.087
same,promoter activity interaction Z-score,[5]; [9],0.0422 ± 0.029
same,promoter activity interaction Z-score,[5]; [10],0.057 ± 0.13
same,promoter activity interaction Z-score,[5]; [11],-0.126 ± 0.1
same,promoter activity interaction Z-score,[5]; [12],-0.195 ± 0.067
same,promoter activity interaction Z-score,[5]; [13],0.0214 ± 0.095
same,promoter activity interaction Z-score,[5]; [14],-0.0763 ± 0.36
same,promoter activity interaction Z-score,[5]; [15],-0.137 ± 0.33
same,promoter activity interaction Z-score,[5]; [16],-0.217 ± 0.014
same,promoter activity interaction Z-score,[5]; [17],-0.165 ± 0.32
same,promoter activity interaction Z-score,[5]; [18],-0.531 ± 0.61
same,promoter activity interaction Z-score,[5]; [19],-0.578 ± 0.011
same,promoter activity interaction Z-score,[5]; [20],-0.284 ± 0.089
same,promoter activity interaction Z-score,[5]; [21],-0.408 ± 0.33
same,promoter activity interaction Z-score,[5]; [22],-0.418 ± 0.97
same,promoter activity interaction Z-score,[6]; [7],0.238 ± 0.82
same,promoter activity interaction Z-score,[6]; [8],1.52 ± 0.56
same,promoter activity interaction Z-score,[6]; [9],0.914 ± 0.84
same,promoter activity interaction Z-score,[6]; [10],0.608 ± 1.3
same,promoter activity interaction Z-score,[6]; [11],-0.0238 ± 0.039
same,promoter activity interaction Z-score,[6]; [12],0.952 ± 0.099
same,promoter activity interaction Z-score,[6]; [13],1.24 ± 0.98
same,promoter activity interaction Z-score,[6]; [14],1.3 ± 0.12
same,promoter activity interaction Z-score,[6]; [15],0.429 ± 0.87
same,promoter activity interaction Z-score,[6]; [16],1.04 ± 0.5
same,promoter activity interaction Z-score,[6]; [17],0.552 ± 0.78
same,promoter activity interaction Z-score,[6]; [18],0.284 ± 0.072
same,promoter activity interaction Z-score,[6]; [19],0.995 ± 0.41
same,promoter activity interaction Z-score,[6]; [20],0.554 ± 0.33
same,promoter activity interaction Z-score,[6]; [21],0.54 ± 0.74
same,promoter activity interaction Z-score,[6]; [22],0.774 ± 1.2
